Several values for one entry are separate records, joined by “and”; a condition that tells them apart may be missing. Identical values can stand only once. Counter-ions that a name gives are not always drawn.
Columns and labels:
Assay in all cases: cell viability relative to vehicle control; higher = less cytotoxic
Conditions in all cases: 10 µM
K562 = system: K562
In short: (§1)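 Four leukaemia lines, as CRISPR-edited mutant clones and isogenic wild-type clones, were tested against Selleck bioactive, kinase and epigenetic probe libraries after removal of identity-inconsistent compounds. Cells were exposed to a single 10 µM dose for 48 h, and CellTiter-Glo luminescence was then read. Viability was calculated relative to the on-plate vehicle control.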

MARIMO = system: MARIMO
In short: as §1

MOLM14 = system: MOLM14
In short: as §1

OCI-AML2 = system: OCI-AML2
In short: as §1

| Structure (SMILES) | cell viability (K562; SRSF2 genotype: SRSF2 P95H/wt) | cell viability (K562; SRSF2 genotype: SRSF2 wt/wt) [%] | cell viability (MARIMO; SRSF2 genotype: SRSF2 P95H/wt) [%] | cell viability (MARIMO; SRSF2 genotype: SRSF2 wt/wt) [%] | cell viability (MOLM14; SRSF2 genotype: SRSF2 P95H/wt) [%] | cell viability (MOLM14; SRSF2 genotype: SRSF2 wt/wt) [%] | cell viability (OCI-AML2; SRSF2 genotype: P95H/wt) [%] | cell viability (OCI-AML2; SRSF2 genotype: wt/wt) [%] |
| --- | --- | --- | --- | --- | --- | --- | --- | --- |
| C[C@@]12C[C@H](c3ccoc3)O[C@@]13C[C@H](OC3=O)[C@H]1[C@H]2C[C@@H]2C[C@H]1C(=O)O2 [Diosbulbin B] | 103% and 104% | 102 | 105 | 108 | 108 | 110 | 102 | 101 |
| OC[C@H]1OC(O)[C@H](O)[C@@H](O)[C@H]1O (stereo partly drawn) [D-Galactose] | 101% and 103% | 98.2 | 103 | 105 | 103 | 103 | 105 | 108 |
| Cc1[nH]cnc1CN1CCc2c(c3ccccc3n2C)C1=O [Alosetron Hydrochloride] | 93.1% and 95.7% | 88.6 | 93.7 | 102 | 93.2 | 100 | 91.6 | 101 |
| O=c1[nH]c(=O)c2[nH]cnc2[nH]1 [2,6-Dihydroxypurine] | 107% and 100% | 104 | 106 | 110 | 101 | 107 | 101 | 109 |
| O=C1NC(=O)C(c2ccccc2[N+](=O)[O-])=C1Nc1ccc(O)c(Cl)c1 | 107% and 104% | 104 | 98.5 | 91.9 | 90.7 | 107 | 122 | 120 |
| CN1C(C(=O)Nc2ccccn2)=C(O)c2sccc2S1(=O)=O [Tenoxicam(Mobiflex)] | 105% and 103% | 102 | 107 | 112 | 98.4 | 106 | 95.5 | 105 |
| C[C@@H]1COCCN1c1cc(-c2ccnn2C)c2ccnc(-c3ccn[nH]3)c2n1 | 8.97% and 14.2% | 10.6 | 17.3 | 26.6 | 19.1 | 9.25 | 15 | 17.1 |
| O=c1c(-c2ccc(O)cc2)coc2cc(O)cc(O)c12 [Genistein] | 97.4% and 105% | 105 | 92.6 | 87.8 | 79.4 | 88.7 | 81.8 | 87.4 |
| CCCCc1oc2ccc(NS(C)(=O)=O)cc2c1C(=O)c1ccc(OCCCN(CCCC)CCCC)cc1 [Dronedarone HCl (Multaq)] | 0.8% and 0.71% | 0.61 | 0.56 | 0.71 | 0.53 | 0.6 | 0.5 | 0.55 |
| C=C1C(=O)[C@]23[C@H](O)[C@H]1CC[C@H]2[C@@]12CO[C@]3(O)[C@@H](O)[C@@H]1C(C)(C)CC[C@@H]2O [Oridonin (Isodonol)] | 26.2% and 29.8% | 24.2 | 37.5 | 30.1 | 9.97 | 3.32 | 17.9 | 13.2 |
| O=C(NCC1(c2nc(-c3ccccc3)cs2)CCOCC1)c1cccc(-c2noc(C(F)(F)F)n2)c1 | 82.1% and 90.7% | 86.5 | 86.5 | 85.5 | 87.9 | 97.8 | 75.7 | 79.3 |
| Nc1ccn([C@H]2CC[C@@H](CO)O2)c(=O)n1 [Zalcitabine] | 111% and 103% | 111 | 107 | 112 | 105 | 107 | 58.7 | 83 |
| CN(C)C(=O)COC(=O)Cc1ccc(OC(=O)c2ccc(NC(=N)N)cc2)cc1 [Camostat Mesilate (FOY-305)] | 100% and 101% | 96.3 | 108 | 98.4 | 106 | 98.8 | 100 | 99.6 |
| CCOC(=O)CCNc1cc(N2CCc3ccccc3CC2)nc(-c2ccccn2)n1 | 26.1% and 28.9% | 27.6 | 25.8 | 27.4 | 30.4 | 24.4 | 28.8 | 25.8 |
| CC(C)=CCC[C@@H](C)CC=O [Citronellal] | 104% and 96.5% | 112 | 96.2 | 102 | 103 | 106 | 105 | 114 |
| CC(C(=O)O)c1cccc(Oc2ccccc2)c1 (configuration not stated) [Fenoprofen calcium] | 90.9% and 83.7% | 86.4 | 88.2 | 92.5 | 89.5 | 90.7 | 84.1 | 87.5 |
| CCC[C@H](N[C@H]1CCc2cc(F)cc(F)c2C1)C(=O)Nc1cn(C(C)(C)CNCC(C)(C)C)cn1 | 78% and 88.1% | 88.7 | 74.3 | 86.2 | 78 | 88.8 | 73.3 | 72.3 |
| OC(Cn1cncn1)(Cn1cncn1)c1ccc(F)cc1F [Fluconazole] | 112% and 99.8% | 101 | 98 | 107 | 103 | 101 | 96.9 | 95.7 |
| CC(C)=CCC[C@](C)(O[C@@H]1O[C@H](CO)[C@@H](O)[C@H](O)[C@H]1O)[C@H]1CC[C@]2(C)[C@@H]1[C@H](O)C[C@@H]1[C@@]3(C)CC[C@H](O)C(C)(C)[C@@H]3CC[C@]12C [Ginsenoside CK] | 82.7% and 78.2% | 77 | 92.6 | 104 | 77.2 | 95 | 65.3 | 76.4 |
| OCCOCCN1CCN(Cc2cccc(Oc3ccccc3)c2)CC1 | 97.6% and 99.2% | 94 | 90 | 99.3 | 94.5 | 99.8 | 84 | 93.8 |

| Structure (SMILES) | cell viability (K562; SRSF2 genotype: SRSF2 P95H/wt) | cell viability (K562; SRSF2 genotype: SRSF2 wt/wt) [%] | cell viability (MARIMO; SRSF2 genotype: SRSF2 P95H/wt) [%] | cell viability (MARIMO; SRSF2 genotype: SRSF2 wt/wt) [%] | cell viability (MOLM14; SRSF2 genotype: SRSF2 P95H/wt) [%] | cell viability (MOLM14; SRSF2 genotype: SRSF2 wt/wt) [%] | cell viability (OCI-AML2; SRSF2 genotype: P95H/wt) [%] | cell viability (OCI-AML2; SRSF2 genotype: wt/wt) [%] |
| --- | --- | --- | --- | --- | --- | --- | --- | --- |
| COc1ccc(Cn2ccc3ccc(C(=O)NO)cc32)cc1 | 91.2% and 87.7% | 84.4 | 65.9 | 75.9 | 84.1 | 81.6 | 69.3 | 75.5 |
| O=C1NCCc2[nH]c(-c3ccncc3)cc21 | 50.4% and 42% | 63.5 | 12.7 | 7.5 | 1.91 | 0.86 | 4.1 | 14.9 |
| CC1(C)CC(=O)c2c(C(F)(F)F)nn(-c3ccc(C(N)=O)c(N[C@H]4CC[C@H](OC(=O)CN)CC4)c3)c2C1 | 21.8% and 27.1% | 25.3 | 29.4 | 24.4 | 2.89 | 4.44 | 14.6 | 22.1 |
| CNCCN(C)Cc1c[nH]nc1-c1ccc(O[C@H]2C[C@H](OCCC3CCOCC3)C2)cc1 | 90% and 92.8% | 89.7 | 89 | 92.4 | 79.4 | 96.4 | 67.1 | 75.1 |
| COc1ccc(Cl)c(Nc2nc3ccccc3nc2NS(=O)(=O)c2cccc(NC(=O)C(C)(C)N)c2)c1 [Pilaralisib (XL147)] | 87.3% and 96.2% | 84 | 68.6 | 66 | 59.3 | 55 | 52.3 | 54.6 |
| CC(C)C[C@H](NC(=O)[C@H]1O[C@@H]1C(=O)O)C(=O)NCCCCN=C(N)N | 106% and 111% | 114 | 99.6 | 104 | 101 | 104 | 108 | 115 |
| CC(=O)Nc1ccccc1 [Acetanilide (Antifebrin)] | 104% | 101 | 106 | 106 | 96.4 | 101 | 105 | 102 |
| NC(=O)c1ccc[n+]([O-])c1 [Nicotinamide N-oxide] | 110% | 111 | 107 | 109 | 98.7 | 105 | 112 | 101 |
| COc1cc2ncnc(Nc3ccc(Cl)cc3F)c2cc1OC | 87.2% and 95.4% | 82.8 | 91.9 | 103 | 86.7 | 96.1 | 92.9 | 92.1 |
| Nc1ccccc1NC(=O)c1ccc(CNc2nccc(-c3cccnc3)n2)cc1 [Mocetinostat (MGCD0103)] | 4.12% and 14.8% | 10.5 | 7.4 | 9.28 | 0.6 | 0.42 | 0.44 | 3.29 |
| CO[C@H]1C(=O)[C@]2(C)[C@@H](OC)C[C@H]3OC[C@@]3(OC(C)=O)[C@H]2[C@H](OC(=O)c2ccccc2)[C@]2(O)C[C@H](OC(=O)[C@H](O)[C@@H](NC(=O)OC(C)(C)C)c3ccccc3)C(C)=C1C2(C)C [Cabazitaxel (Jevtana)] | 24.8% and 36.9% | 36.7 | 7.53 | 5.43 | 8.88 | 4.79 | 7.39 | 16 |
| CC[C@@H]1/C=C(\C)C[C@H](C)C[C@H](OC)[C@H]2O[C@@](O)(C(=O)C(=O)N3CCCC[C@H]3C(=O)O[C@H](/C(C)=C/[C@@H]3CC[C@@H](O)[C@H](OC)C3)[C@H](C)[C@@H](O)CC1=O)[C@H](C)C[C@@H]2OC [Ascomycin (FK520)] | 75.8% and 83% | 83.6 | 86.6 | 96.8 | 89.1 | 89.1 | 95.8 | 93.5 |
| COc1ccc(-c2cc(=O)c3c(OC)c(OC)c(OC)c(OC)c3o2)cc1 [Tangeretin (Tangeritin)] | 95.5% and 98.4% | 103 | 91.7 | 90.8 | 96 | 102 | 82.9 | 88.1 |
| Cc1ccc(NC(=O)Nc2cc(C(F)(F)F)ccc2F)cc1Nc1ccc2c(c1)NC(=O)/C2=C\c1ccc[nH]1 | 75.2% and 70.9% | 62.1 | 84.4 | 92.2 | 86.5 | 94.4 | 74.4 | 70.1 |
| CC(=O)O[C@H]1C[C@@H]2CC[C@@H]3[C@H](CC[C@@]4(C)[C@H]3C[C@H]([N+]3(C)CCCCC3)[C@@H]4OC(C)=O)[C@@]2(C)C[C@@H]1N1CCCCC1 [Vecuronium Bromide] | 101% and 109% | 109 | 105 | 103 | 99.8 | 101 | 111 | 109 |
| O=S(=O)(O)NC1CCCCC1 [Cyclamic acid] | 102% and 96.3% | 97.2 | 100 | 111 | 104 | 104 | 94.5 | 110 |
| Cc1c(CN2CCN(C(=O)[C@H](C)O)CC2)sc2c(N3CCOCC3)nc(-c3cnc(N)nc3)nc12 [Apitolisib (GDC-0980, RG7422)] | 43.1% and 43.8% | 38.9 | 39.7 | 33.8 | 21.7 | 21.6 | 5.46 | 14.5 |
| C[C@H]1[C@@H](O)O[C@@H]2O[C@@]3(C)CC[C@H]4[C@H](C)CC[C@@H]1[C@@]24OO3 [Dihydroartemisinin (DHA)] | 37.7% and 30.4% | 28.8 | 25 | 29.9 | 22.1 | 9.71 | 0.58 | 7.67 |
| C[C@@H]1O[C@@H](O[C@H]2[C@H](O[C@H]3CC[C@@]4(C)[C@@H](CC[C@]5(C)[C@@H]4CC=C4[C@@H]6CC(C)(C)CC[C@]6(C(=O)O[C@@H]6O[C@H](CO[C@@H]7O[C@H](CO)[C@@H](O)[C@H](O)[C@H]7O)[C@@H](O)[C@H](O)[C@H]6O)CC[C@]45C)[C@]3(C)CO)OC[C@H](O)[C@@H]2O)[C@H](O)[C@H](O[C@@H]2O[C@H](CO)[C@@H](O[C@@H]3O[C@H](CO)[C@@H](O)[C@H](O)[C@H]3O)[C@H](O)[C@H]2O)[C@H]1O [Macranthoidin B] | 86.7% and 84.6% | 85 | 83.6 | 94.2 | 86 | 86.6 | 91.4 | 86 |

Source: the supplement of paper PMC10981050
